# Among all 16,000 compounds or so, about 5,700 (36%) were called active. About 24% were inconclusive and are not listed. The list shows a part of the results. A number with no mark means an inactive call. Calls come from the whole dose curve; as a rule, active = well fitted curve in the direction sought with a large enough effect; inconclusive = small, poorly fitted or top-dose-only effect, or effect the other way; inactive = no such curve, though single readings can be large or run the other way.
# Molecular target: Cytochrome P450 1A2 (Homo sapiens) (UniProt P05177)
# Sequence (P05177 whole entry, looked up): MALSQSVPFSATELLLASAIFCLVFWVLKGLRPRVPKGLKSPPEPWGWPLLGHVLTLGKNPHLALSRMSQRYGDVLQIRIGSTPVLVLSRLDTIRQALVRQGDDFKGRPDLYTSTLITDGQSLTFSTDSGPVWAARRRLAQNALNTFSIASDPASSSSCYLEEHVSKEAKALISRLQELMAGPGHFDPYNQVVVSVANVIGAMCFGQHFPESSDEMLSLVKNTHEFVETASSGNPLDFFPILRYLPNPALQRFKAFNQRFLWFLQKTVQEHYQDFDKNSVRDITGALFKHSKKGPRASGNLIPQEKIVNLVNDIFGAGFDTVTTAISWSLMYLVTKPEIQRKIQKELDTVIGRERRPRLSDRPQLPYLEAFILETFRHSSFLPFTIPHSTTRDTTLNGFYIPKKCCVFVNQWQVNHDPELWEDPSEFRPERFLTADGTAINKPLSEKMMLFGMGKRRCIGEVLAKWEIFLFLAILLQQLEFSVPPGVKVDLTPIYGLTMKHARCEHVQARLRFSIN
# Assay: Cytochrome panel assay with activity outcomes
# Conditions: recombinant CYP, pro-luciferin dealkylation, luminescence, p450-cyp1a2; series mostly up to 57.1 µM
# % is set by controls: 0 for no effect and ±100 for the full control effect.
Compound,AC50,"activity, negative = inhibition"
CC1(C)[C@@H]2CC[C@]1(C)[C@@H](OC(=O)CSC#N)C2,–,-18.3% [at 2.29 µM]
CN1CCN(CCCBr)CC1,–,-20.9% [at 11.4 µM]
CNC(=S)N1N=C(c2ccc(OC)cc2)CC1c1ccc(N(C)C)cc1 (configuration not stated),10 µM (active),–
CN(C)CC[C@H](c1ccc(Br)cc1)c1ccccn1,inactive,–
Cc1ccccc1-c1cc(-c2ccccc2O)on1,2.51 µM (active),–
Nc1ccc2c3c(cccc13)C(=O)NC2=O,1 µM (active),–
O=C(O)CNC(=O)[C@@H](CS)Cc1ccccc1,inactive,–
O=C(Cn1cnc2ccccc2c1=O)NCCC(=O)Nc1ccc2c(c1)OCCO2,inactive,–
Cc1cc(F)ccc1S(=O)(=O)Nc1ccccc1C(=O)Nc1ccccc1N1CCOCC1,inactive,–
c1ccc2nc(C3=NCCN3)cnc2c1,0.398 µM (active),–
O=c1[nH]c(=S)[nH]c2c1CN(CCCN1CCOCC1)CN2,–,-13.5% [at 2.29 µM]
COc1ccc(OC)c(NC(=O)C(CC(=O)O)NCc2ccco2)c1 (configuration not stated),inactive,–
Cc1ccc(/C=N/NC(=O)CSc2nc3ccccc3n2C)s1,2.51 µM (active),–
CN1CCC(=C2c3ccccc3CC(=O)c3sccc32)CC1,inactive,–
COCC(=O)N1CCC2(CCCN(Cc3ccccc3)C2)CC1,inactive,–
Cc1ccc(C)c(N2CCN(C(=O)C3CCN(S(=O)(=O)c4cccc5nsnc45)CC3)CC2)c1,inactive,–
COc1ccc(Oc2nc(C)cc(C)c2S(=O)(=O)c2ccc(C)cc2)cc1,inactive,–
COc1ccc(-c2ccc(C(=S)N3CCN(C(C)=O)CC3)o2)cc1,2.24 µM (active),–
NC(N)=NC(N)=Nc1ccc(S(=O)(=O)O)cc1,–,-8.09% [at 11.4 µM]
COCCCN1C(=O)C(=O)/C(=C(/O)c2ccc(OC)cc2C)C1c1cccnc1 (configuration not stated),inactive,–
CCc1nc(N[C@H](C(=O)O)C(C)CC)c2oc3ccccc3c2n1 (some centres not stated),inactive,–
COCCNC(=O)c1ccc2c(c1)ncn2-c1ccc(F)c(F)c1,15.8 µM (active),–
N=c1nc(N2CCCCC2)cc(N)n1O,–,-2.65% [at 25.6 µM]
COc1ccc2cc3[n+](cc2c1OC)CCc1cc2c(cc1-3)OCO2,5.01 µM (active),–
COc1ccc(/C=N/NC(=O)CCc2ccccc2)cc1O,25.1 µM (active),–

Compound,AC50,"activity, negative = inhibition"
CCOC(=O)CN1C(=O)Nc2ccc(Br)cc2C1c1ccccc1 (configuration not stated),3.16 µM (active),–
CC(C)(C)NC(=O)Cn1cnc([N+](=O)[O-])n1,inactive,–
COc1cccc(-c2cncnc2NCc2cccnc2)c1,0.794 µM (active),–
CCn1c(SCC(=O)Nc2sc3c(c2C#N)CCC(C(C)(C)C)C3)nnc1-c1ccco1 (configuration not stated),inactive,–
O=C(Nc1ccccn1)c1ccco1,11.2 µM (active),–
CCN(CCO)Cc1csc2cccc(Br)c12,11.2 µM (active),–
Cc1ccc(S(=O)(=O)N(CC(=O)NCCC2=CCCCC2)Cc2ccccc2F)cc1,inactive,–
COc1ccccc1C(c1nnnn1C(C)(C)C)N1CCCc2ccccc21 (configuration not stated),inactive,–
Cc1nc2cnc(Oc3ccccc3)nc2n(C2CC2)c1=O,10 µM (active),–
CC(C)COCC1CC2(CC(C)(c3csc(N)n3)OC2=O)C(=O)O1 (configuration not stated),inactive,–
COc1ccc(S(=O)(=O)N2CCCN(CC(=O)Nc3ccc(OC)c(Cl)c3)CC2)cc1,1.41 µM (active),–
Cc1cc(NC(=O)c2ccc(S(=O)(=O)N(C)C)cc2)n(-c2ccccn2)n1,inactive,–
O=C(NCc1ccccc1)c1cccc(COc2cccc(Cl)c2)c1,17.8 µM (active),–
O=C(O)[C@H](Cc1c[nH]c2ccccc12)N1C(=O)c2ccccc2C1=O,–,-8.32% [at 2.29 µM]
FC(F)(F)c1ccccc1-c1nccc(NCc2cccs2)n1,1.26 µM (active),–
COc1ccccc1CCn1c(=O)c(-c2cn(C)c3ccccc23)nc2cncnc21,1.26 µM (active),–
Nc1c(-c2ccccc2)cnn1-c1cccc([N+](=O)[O-])c1,3.55 µM (active),–
COc1ccc(O[C@H]2C=C[C@@H](c3ccccc3)O[C@H]2CO/N=C(/C)CCC(=O)OC[C@@H]2O[C@H](c3ccccc3)C=C[C@@H]2Oc2ccc(OC)cc2)cc1,–,-1.91% [at 11.4 µM]
COc1ccccc1-c1ccc2ncnc(NCc3cccnc3)c2c1,0.794 µM (active),–
CC1CCCC(NC(=O)C2CCN(S(=O)(=O)N3CCC4(CC3)OCCO4)CC2)C1C (configuration not stated),inactive,–
O=[N+]([O-])c1cccc(-c2nc(-c3cccs3)c(-c3cccs3)[nH]2)c1,1 µM (active),–
C=CCSc1nc2c(sc3nc(C)cc(C)c32)c(=O)[nH]1,1.12 µM (active),–
O=C(c1cnccn1)N1CCC[C@@]2(CCN(Cc3ccncc3)C2)C1,15.8 µM (active),–
CN1c2ccccc2C(C)(C)C12C=Nc1c(cc(N3CCOCC3)c3ccccc13)O2 (configuration not stated),inactive,–
Cc1noc(C)c1-c1ccc2ncnc(N3CCOCC3)c2c1,12.6 µM (active),–

Compound,AC50,"activity, negative = inhibition"
CO[C@H]1[C@H](O[C@H]2O[C@@H](C)[C@@H](O[C@@H]3C[C@](C)(O)[C@H](OC(=O)CC(C)C)[C@H](C)O3)[C@@H](N(C)C)[C@@H]2O)[C@@H](CC=O)C[C@@H](C)[C@@H](O)/C=C\C=C/C[C@@H](C)OC(=O)C[C@H]1OC(C)=O,inactive,–
CN(C)CCn1nnnc1SCC1=C(C(=O)O)N2C(=O)[C@@H](NC(=O)Cc3csc(N)n3)[C@@H]2SC1,inactive,–
O=C(O)CSc1ccn(Cc2ccccc2)c1,–,-14.3% [at 11.4 µM]
N=C1SCC(=O)N1c1nc(-c2ccccc2)cs1,1.41 µM (active),–
Cn1c(=O)c2c(nc(Cl)n2Cc2ccc(Cl)c(Cl)c2)n(C)c1=O,12.6 µM (active),–
COc1cccc(CSc2nnc(C(F)(F)F)n2Cc2ccc(F)cc2)c1,11.2 µM (active),–
O[C@@H](C1=C/C(=C\c2ccncc2)c2ccccc21)c1ccncc1,0.1 µM (active),–
C[C@]12C=CC(=O)C=C1CC[C@@H]1[C@H]3C[C@@H](O)[C@](O)(C(=O)CO)[C@@]3(C)C[C@H](O)[C@]12F,inactive,–
Cc1ccc(N(C(=O)C(F)(F)F)C(C(=O)NC2CCCCC2)c2cccs2)cc1C (configuration not stated),inactive,–
Cc1ccc(N[C@H](c2ccccc2)c2ccc3cccnc3c2O)cc1,–,-24.5% [at 2.29 µM]
CCCCn1c(SC(C)C(N)=O)nc2cc(C(=O)OC)ccc2c1=O (configuration not stated),1.78 µM (active),–
CC(C)(C)n1nc(-c2ccc(Cl)cc2)c2c(N)ncnc21,1 µM (active),–
CCCNC(=O)OC[C@@H]1O[C@H](CCON=C(C)C)C=C[C@@H]1Oc1ccc(OC)cc1,–,-2.59% [at 11.4 µM]
O=C(Nc1ccc2nc(-c3ccc(Br)o3)[nH]c2c1)c1ccco1,3.55 µM (active),–
COc1ccc2cc3cc(C(=O)NCCN4CCN(c5ccccc5F)CC4)oc3nc2c1,15.8 µM (active),–
COc1ccccc1Nc1nc(-c2sc(NC(=O)c3ccccc3)nc2C)cs1,inactive,–
CN(C)c1ccc(NC(=O)c2cccc(N3C(=O)C4C5C=CC(C5)C4C3=O)c2)cc1 (configuration not stated),2 µM (active),–
COc1ccc(S(=O)(=O)N(CC(=O)N2CCCC2)Cc2ccccc2)cc1,inactive,–
COC(=O)[C@]1(C)CCC(c2ccc(C)cc2)=C(CC(=O)O)C1,–,-8.38% [at 2.29 µM]
COc1ccc([C@@H](Nc2ccccn2)c2cc(C(C)(C)C)cc(C(C)(C)C)c2O)cc1,–,1.22% [at 2.29 µM]
O=C(NC1CCCC1)c1cccnc1N1CCCCCC1,15.8 µM (active),–
O=C(c1csnn1)N1CCC2(CCN(Cc3nccs3)CC2)CC1,inactive,–
COc1ccc(NC(=O)c2cc(C(C)C)on2)cc1OC,15.8 µM (active),–
CN(CC(=O)Nc1ccc(F)c(F)c1)S(=O)(=O)c1cccc2nsnc12,15.8 µM (active),–
Cc1cc(C)n2nc(-c3sccc3-n3cccc3)cc2n1,5.01 µM (active),–

Compound,AC50,"activity, negative = inhibition"
Cc1cc2c(ncn2Cc2ccccc2)c([N+](=O)[O-])c1C,5.62 µM (active),–
CCOC(=O)CSc1nc2ccccc2c(=O)n1CC1CCC(C(=O)NCc2ccco2)CC1 (configuration not stated),inactive,–
COc1ccc(CCN(C(=O)C(F)(F)F)C(C(=O)NC2CCCC2)c2cccs2)cc1 (configuration not stated),12.6 µM (active),–
O=C(C[C@@H](c1ccccc1)N1CCCCC1)c1ccccc1,1.26 µM (active),–
CS(=O)(=O)N1CCC[C@@]2(CCN(c3ccccn3)C2)C1,inactive,–
CN(C)CCCNC(=O)CCc1nc2ccccc2c(=O)[nH]1,inactive,–
COc1ccc(NC(=O)N2CC3(CCN(C(=O)c4csnn4)CC3)C2)cc1,inactive,–
Cn1cc(/C=N/n2cnc3sc4c(c3c2=O)CCCC4)c2ccccc21,14.1 µM (active),–
CCS(=O)(=O)N1CCC(C(=O)NCCCOC)CC1,inactive,–
COc1cc(C2C(C#N)=C(N)OC3=C2C(=O)CCC3)cc(OC)c1OC(=O)N1CCOCC1 (configuration not stated),inactive,–
Cc1cc2c(cc1S(N)(=O)=O)S(=O)(=O)CCC2,inactive,–
N[C@@H](Cc1cnc[nH]1)C(=O)O,inactive,–
COC(=O)c1ccc(C(=O)OC)c(NC(=O)CSCc2ccc(Br)cc2)c1,0.891 µM (active),–
Cc1cc(C)c(-c2cc([C@H](C)O/N=C3/[C@H]4OC4[C@@H](O)[C@H]4[C@H]3CCn3c(=O)n(-c5ccccc5)c(=O)n34)on2)c(C)c1 (some centres not stated),–,-8.09% [at 11.4 µM]
CCCNC1CCS(=O)(=O)C1 (configuration not stated),inactive,–
CCCS(=O)(=O)N1CCCC(C(=O)NCCCN2CCN(c3ccccc3F)CC2)C1 (configuration not stated),inactive,–
CN1CCCN(S(=O)(=O)c2ccc3c(c2)OCCO3)CC1,inactive,–
O=C1[C@@H]2[C@@H]3C=C[C@H]([C@@H]2C(=O)N1CN1CCSCC1)[C@@H]1[C@@H]2C(=O)N(CN4CCSCC4)C(=O)[C@@H]2[C@H]31,–,-13.4% [at 11.4 µM]
CCCc1nnc(SCC(=O)N2CCCCC2)n1CC1CCCO1 (configuration not stated),inactive,–
O=C1c2ccccc2C(=O)N1CC(=O)N1c2ccccc2CCc2ccccc21,inactive,–
C[C@@]1(C(NC(=O)c2ccc(-c3ccccc3)cc2)c2ccc(Cl)cc2)C[C@H]1C1CCCCC1 (some centres not stated),inactive,–
CCNc1nc(Sc2ccc(C)cc2)cc(C(F)(F)F)n1,3.16 µM (active),–

# Source: PubChem BioAssay AID1851 (National Center for Advancing Translational Sciences (NCATS), 2009)
